Measurements as given in PubChem BioAssay AID1443 (Sanford-Burnham Center for Chemical Genomics, 2008).
The whole screen tested about 220,000 compounds, of which about 880 (0.4%) were called active. The list comes from a sample in which actives are over-represented; it also holds similar structures and randomly drawn compounds. Values without a mark were called inactive.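 The calls were made as follows: active = cell killing above 50% in the first pass at 4 µM, then a duplicate retest at 5 µM averaging 50% or more; inactive = the rest.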

experiment: compounds killing PPC-1 cancer cells with TRAIL present, primary screen, TRAIL potentiator project, ATPLite luminescence, uHTS (AID 1443); details: PPC-1 cells + TRAIL, ATPLite viability luminescence, hits give high values; at 4 µM unless noted;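 also: plate controls were cells with TRAIL plus DMSO for no effect and medium-only wells lacking cells for full effect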

Q: With `COc1ccc(C2N3CC(C)(C)CN23)cc1` (stereo not given) as the compound, how does the cell killing (% activity) read?
A: 15.2%

Q: Which cell killing (% activity) does the source give for `COc1cccc(-c2nc3ccc(N4CCN(C)CC4)cc3[nH]2)c1` here?
A: 85.4% [at 5 µM] (active)

Q: For `CN1CCN(c2cc(N3CCNCC3)ccc2[N+](=O)[O-])CC1`, which cell killing (% activity) is on record?
A: 3.5%

Q: Which cell killing (% activity) does the source give for `Cc1nc2ccc(N3CCN(C)CC3)cc2nc1C` here?
A: -0.5%

Q: With `O=C1CC(=O)N(Cc2ccccc2)C(=O)N1CCCCCCN1C(=O)CC(=O)N(Cc2ccccc2)C1=O` as the compound, how does the cell killing (% activity) read?
A: 12.3%
